According to PubChem BioAssay (NCATS):
Records with an inconclusive call do not appear. Active and inactive are the calls of the source. The call rests on the fitted dose curve; in most records, active means well fitted curve in the direction sought with a large enough effect; inconclusive means small, poorly fitted or top-dose-only effect, or another doubt; inactive means no such curve, though single readings can be large; an effect the other way counts as inactive or inconclusive. Residues, ends and D or L forms follow the SMILES beside them. *: point of attachment. Cbz = O=C(OCc1ccccc1)*

Columns and labels:
[1] = qHTS of pediatric cancer cell lines to identify multiple opportunities for drug repurposing: Primary screen for SJ-GBM2 cells (AID 1347091)
Outline: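 Cell viability, CellTiter-Glo luminescence; 500-1,000 cells/well, 8- or 11-point titration, 48 h compound exposure at 37 degrees C, 5% CO2. Controls: DMSO neutral, bortezomib 2.3 µM final as positive.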

[2] = qHTS of pediatric cancer cell lines to identify multiple opportunities for drug repurposing: Primary screen for A673 cells (AID 1347092); further: nearly all actives have a fitted effect of over 45% in size
Outline: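 A673 cells (500-1,000 cells/well in growth media) were pre-incubated 5 h at 37 degrees C, then exposed to compounds for 48 h. Viability was read as CellTiter-Glo luminescence; concentration-response curves came directly from the primary screen.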

[3] = qHTS of pediatric cancer cell lines to identify multiple opportunities for drug repurposing: Primary screen for SK-N-MC cells (AID 1347093)
Outline: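 Metabolically active cells were quantified by ATP-dependent luminescence (CellTiter-Glo, 15 min at room temperature) following 48 h treatment. Cells had been plated at 500-1,000 per well and settled for 5 h beforehand.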

[4] = qHTS of pediatric cancer cell lines to identify multiple opportunities for drug repurposing: Primary screen for BT-37 cells (AID 1347094)
Outline: (§1)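 Following a 5-hour attachment period, cells at 500-1,000/well received compounds and were cultured for 48 hours. CellTiter-Glo was added and luminescence read to estimate viable, metabolically active cells.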

[5] = qHTS of pediatric cancer cell lines to identify multiple opportunities for drug repurposing: Primary screen for NB-EBc1 cells (AID 1347095)
Outline: as §1

[6] = qHTS of pediatric cancer cell lines to identify multiple opportunities for drug repurposing: Primary screen for U-2 OS cells (AID 1347096); further: nearly all actives have a fitted effect of over 50% in size
Outline: (§2)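 Cells (500-1,000/well) rested 5 h, then received compounds for 48 h; metabolically active cells were measured by CellTiter-Glo luminescence. Final concentrations spanned up to 46 µM (MIPE, 11-point) or 0.59 nM-46 µM (NPC, 8-point) in primary screens, 11-point in follow-ups.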

[7] = qHTS of pediatric cancer cell lines to identify multiple opportunities for drug repurposing: Primary screen for Saos-2 cells (AID 1347097); further: nearly all actives have a fitted effect of over 40% in size
Outline: as §1

[8] = qHTS of pediatric cancer cell lines to identify multiple opportunities for drug repurposing: Primary screen for NB1643 cells (AID 1347099); further: nearly all actives have a fitted effect of over 50% in size
Outline: as §1

[9] = qHTS of pediatric cancer cell lines to identify multiple opportunities for drug repurposing: Primary screen for LAN-5 cells (AID 1347100)
Outline: as §2

[10] = qHTS of pediatric cancer cell lines to identify multiple opportunities for drug repurposing: Primary screen for Rh18 cells (AID 1347102); further: nearly all actives have a fitted effect of over 65% in size
Outline: as §2

[11] = qHTS of pediatric cancer cell lines to identify multiple opportunities for drug repurposing: Primary screen for OHS-50 cells (AID 1347103); further: nearly all actives have a fitted effect of over 40% in size
Outline: as §2

[12] = qHTS of pediatric cancer cell lines to identify multiple opportunities for drug repurposing: Primary screen for RD cells (AID 1347104); further: nearly all actives have a fitted effect of over 55% in size
Outline: as §1

[13] = qHTS of pediatric cancer cell lines to identify multiple opportunities for drug repurposing: Primary screen for control Hh wild type fibroblast cells (AID 1347106); further: nearly all actives have a fitted effect of over 55% in size
Outline: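 Viability after 48 h compound treatment at 37C, 500-1,000 cells/well, read as ATP luminescence with CellTiter-Glo. Primary screens used 11-point (MIPE, 0.78 nM-46 µM) or 8-point (NPC, 0.59 nM-46 µM) final concentrations; follow-up screens used 11-point dilutions.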

[14] = qHTS of pediatric cancer cell lines to identify multiple opportunities for drug repurposing: Primary screen for SK-N-SH cells (AID 1347098); further: nearly all actives have a fitted effect of over 65% in size
Outline: as §2

[15] = qHTS of pediatric cancer cell lines to identify multiple opportunities for drug repurposing: Primary screen for BT-12 cells (AID 1347101); further: nearly all actives have a fitted effect of over 25% in size
Outline: as §2

[16] = qHTS of pediatric cancer cell lines to identify multiple opportunities for drug repurposing: Primary screen for MG 63 (6-TG R) cells (AID 1347105); further: nearly all actives have a fitted effect of over 50% in size
Outline: as §1

[17] = qHTS of pediatric cancer cell lines to identify multiple opportunities for drug repurposing: Primary screen for Rh30 cells (AID 1347107); further: nearly all actives have a fitted effect of over 75% in size
Outline: as §2

[18] = qHTS of pediatric cancer cell lines to identify multiple opportunities for drug repurposing: Primary screen for Rh41 cells (AID 1347108); further: nearly all actives have a fitted effect of over 70% in size
Outline: as §1

[19] = qHTS of pediatric cancer cell lines to identify multiple opportunities for drug repurposing: Confirmatory screen for NB1643 cells (AID 1347109); further: nearly all actives have a fitted effect of over 45% in size
Outline: as §2

[20] = qHTS of pediatric cancer cell lines to identify multiple opportunities for drug repurposing: Confirmatory screen for A673 cells (AID 1347110); further: nearly all actives have a fitted effect of over 65% in size
Outline: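 A673 cells seeded at 500-1,000 cells/well, rested 5 h, then dosed; primary MIPE 11-point (0.78 nM to 46 µM), NPC (0.59 nM to 46 µM); confirmatory 11-point. CellTiter-Glo luminescence after 48 h.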

Measured: Potency
Potency means the concentration at half of the fitted maximal effect.

Nc1ccc(C(=O)Nc2cccc(-c3nc(N4CCOCC4)c4oc5ncccc5c4n3)c2)cn1
active: [1] 3720 nM | [2] 14800 nM | [3] 1180 nM | [4] 13700 nM | [5] 2350 nM | [6] 18700 nM | [7] 8330 nM | [8] 2350 nM | [9] 6620 nM | [10] 14800 nM | [11] 6110 nM | [12] 10500 nM
inactive: [13]

CC1(C)[C@H](O[C@H]2O[C@H](C(=O)O)[C@@H](O)[C@H](O)[C@H]2O[C@@H]2O[C@H](C(=O)O)[C@@H](O)[C@H](O)[C@H]2O)CC[C@@]2(C)[C@H]1CC[C@]1(C)[C@H]2C(=O)C=C2[C@H]3C[C@@](C)(C(=O)O)CC[C@]3(C)CC[C@]21C
not listed: [7] | [8] | [19] | [20]
inactive: all other assays above

COc1ccnc2[nH]cc(C(=O)C(=O)N3CCN(C(=O)c4ccccc4)C[C@@H]3C)c12
not listed: [8] | [9] | [12] | [14] | [15] | [19] | [20]
inactive: all other assays above

O=C1c2c(O)cccc2[C@@H]([C@@H]2O[C@H](CO)[C@@H](O)[C@H](O)[C@H]2O)c2cc(CO)cc(O)c21
active: [3] 11800 nM
not listed: [8]
inactive: all other assays above

CCc1nc(-c2cccc(C)c2)c(-c2ccnc(NC(=O)c3ccccc3)c2)s1
active: [1] 18700 nM | [2] 23500 nM | [3] 29600 nM | [4] 27300 nM | [5] 20900 nM
inactive: [14] | [10] | [13]

OCCN1C[C@H](O)[C@@H](O)[C@H](O)[C@@H]1CO
active: [2] 9350 nM | [4] 19300 nM
not listed: [6] | [9] | [10] | [15] | [19] | [20]
inactive: all other assays above

COc1ccc2c(c1OC)C(=O)OC2[C@H]1c2c(cc3c(c2OC)OCO3)CCN1C (stereo partly specified)
active: [1] 132 nM | [2] 74.3 nM | [3] 83.3 nM | [4] 611 nM | [5] 372 nM | [7] 235 nM | [8] 1180 nM | [15] 1090 nM | [11] 137 nM | [12] 372 nM | [18] 469 nM
inactive: [10]

C[C@]12CC[C@@H]3c4ccc(O)cc4CC[C@H]3[C@H]1CC[C@H]2O
inactive: [13]
active: [1] 16600 nM | [2] 2960 nM | [3] 10500 nM | [4] 27300 nM | [5] 9350 nM | [7] 16600 nM | [8] 4180 nM | [9] 9350 nM | [11] 24300 nM | [12] 10500 nM

C[C@H](NCc1ccc2c(c1)nc(NC(=O)c1ccc(-c3cn[nH]c3)s1)n2CCc1ccccc1)C(C)(C)C
active: [1] 1050 nM | [2] 743 nM | [3] 1660 nM | [4] 1370 nM | [5] 1870 nM | [14] 3040 nM | [8] 1180 nM | [9] 833 nM | [15] 2430 nM | [10] 2960 nM | [11] 1090 nM | [12] 3720 nM | [16] 2960 nM | [17] 14800 nM | [18] 2350 nM | [19] 1040 nM | [20] 928 nM

CC(C)C[C@@H](C=O)NC(=O)[C@H](CC(C)C)NC(=O)[C@H](CC(C)C)NC(=O)OCc1ccccc1 (Cbz-Leu-Leu-Leu-aldehyde)
active: [1] 105 nM | [2] 235 nM | [3] 83.3 nM | [4] 863 nM | [5] 166 nM | [7] 743 nM | [14] 857 nM | [8] 372 nM | [9] 662 nM | [15] 1530 nM | [10] 1320 nM | [11] 685 nM | [16] 372 nM | [13] 2960 nM | [17] 3720 nM | [18] 1480 nM | [20] 1170 nM

C=CC(=O)Nc1ccc2ncnc(Nc3ccc(OCc4cccc(F)c4)c(Cl)c3)c2c1
active: [1] 29.6 nM | [2] 1 nM | [3] 16.6 nM | [4] 15.3 nM | [5] 52.6 nM | [14] 171 nM | [8] 74.3 nM | [9] 1 nM | [15] 17.2 nM | [10] 7430 nM | [11] 4.3 nM | [12] 29.6 nM | [16] 296 nM | [18] 235 nM | [19] 14700 nM | [20] 3290 nM
inactive: [13]

CC[C@]12C=CCN3CC[C@@]4(c5cc([C@@]6(C(=O)OC)C[C@H]7C[C@@H](C(C)(F)F)CN(Cc8c6[nH]c6ccccc86)C7)c(OC)cc5N(C)[C@H]4[C@@](O)(C(=O)OC)[C@H]1OC(C)=O)[C@@H]32
inactive: [17] | [19]
active: [1] 1 nM | [2] 4.7 nM | [3] 3 nM | [4] 27.3 nM | [5] 11.8 nM | [7] 8.3 nM | [8] 132 nM | [9] 5.3 nM | [15] 34.3 nM | [11] 19.3 nM | [12] 5.9 nM | [20] 522 nM
